Test systems include NCI-H23 lung; NCI-H226 lung; NCI-H322M lung; HOP-62 NSCLC; NCI-H460 lung; HOP-92 NSCLC; NCI-H522 lung; A549/ATCC NSCLC; 786-0 renal; COLO 205 colon; DU-145 prostate; K-562 leukemia; MALME-3M melanoma; MDA-MB-231 breast; RXF 393 renal; SF-268 CNS; SF-295 CNS; SF-539 CNS; UACC-257 melanoma; M14 melanoma.
Common to all, as to test: NCI-60 one-dose screen, 48 h (100 = growth as untreated, 0 = no growth, -100 = all killed)
What all share (conditions): 10 µM unless noted

Structures are written as SMILES. About 83,000 compounds went through this panel and 20% of them were active in at least one assay; those are over-represented in the sample as a whole.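 The test compound was applied at a single concentration to cells in 96-well plates for 48 hours, and percent growth was recorded.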 Unmarked numbers belong to inactive results. Calls of active or inactive are those of the source. Rule for the calls: active = growth percent below 10; inactive = the rest.

On to `C[C@@H](Nc1c(C#N)cnc2ccc(-c3cnc4[nH]ncc4c3)cc12)c1ccccc1`, for which the growth with NCI-H23 lung was 21%; in the assay on NCI-H226 lung it was -1.92% (active); with NCI-H322M lung, -2.29% (active); in the assay on HOP-62 NSCLC, 35.4%; in the assay with NCI-H460 lung, 15.4%; in the assay on HOP-92 NSCLC, -11.3% (active). The growth with NCI-H522 lung is 13.1%; in the assay with A549/ATCC NSCLC, 5.68% (active); in the assay on 786-0 renal it was 11%; in the assay with COLO 205 colon, 84.2%; with DU-145 prostate, 12.3%; with K-562 leukemia, 22.4%. For the same molecule, the growth was -2.53% (active) in the assay on MALME-3M melanoma; 9.96% (active) in the assay with MDA-MB-231 breast; -15.1% (active) in the assay on RXF 393 renal; 25.7% in the assay on SF-268 CNS; -0.0923% (active) with SF-295 CNS; 7.78% (active) in the assay on SF-539 CNS. Also, the growth in the assay with UACC-257 melanoma was 32.5%; with M14 melanoma, 29.9%.

With `O=c1[nH]c2ccccc2cc1COc1ccc(Nc2nccc(-c3ccc(Cl)cc3)n2)cc1`, the growth in the assay with NCI-H23 lung is 95.9%; with NCI-H226 lung, 103%; in the assay on NCI-H322M lung, 107%; in the assay on HOP-62 NSCLC, 87.1%; in the assay with NCI-H460 lung, 103%; with HOP-92 NSCLC, 97.7%. The growth was 89.1% with NCI-H522 lung; 101% with A549/ATCC NSCLC; 88.2% with 786-0 renal; 116% in the assay on COLO 205 colon; 89% in the assay with DU-145 prostate; 95.2% in the assay with K-562 leukemia. The growth was 105% in the assay on MALME-3M melanoma; 105% with MDA-MB-231 breast; 91.8% in the assay on RXF 393 renal; 105% with SF-268 CNS; 90.8% with SF-295 CNS; 91.6% in the assay with SF-539 CNS. For the same molecule, the growth in the assay with UACC-257 melanoma and with M14 melanoma was 107% throughout.

On to `CC[C@]12C=CCN3CC[C@@]4(c5ccc(OC)cc5N(C)[C@H]4[C@@](O)(C(=O)OC)[C@@H]1OC(=O)CCC[P+](c1ccc(OC)cc1)(c1ccc(OC)cc1)c1ccc(OC)cc1)[C@@H]32`, for which the growth was -92.5% (active) in the assay on NCI-H23 lung; -80.3% (active) in the assay on NCI-H226 lung; -97.7% (active) in the assay with NCI-H322M lung; -81.6% (active) in the assay with HOP-62 NSCLC; -85.2% (active) in the assay on NCI-H460 lung; -82.9% (active) in the assay with HOP-92 NSCLC. Also, the growth in the assay with NCI-H522 lung was -89.4% (active); in the assay with A549/ATCC NSCLC, -91.4% (active); with 786-0 renal, -89.5% (active); in the assay with COLO 205 colon, -64.4% (active); with DU-145 prostate, -75.4% (active); in the assay on K-562 leukemia, -1.75% (active). For the same molecule, the growth is -97.8% (active) in the assay on MALME-3M melanoma; -97% (active) in the assay on MDA-MB-231 breast; -92.6% (active) with RXF 393 renal; -34.3% (active) in the assay with SF-268 CNS; -93.7% (active) in the assay with SF-295 CNS; -98.9% (active) in the assay with SF-539 CNS. Moreover, the results for the growth in the assay with UACC-257 melanoma and with M14 melanoma were -93.5% (active) and -88.4% (active), respectively.

For `Cc1cccc(-c2ccccc2Oc2ccc3nnc(Cl)n3n2)c1`, the growth in the assay on NCI-H23 lung was 96.8%; in the assay with NCI-H226 lung it was 103%; in the assay on NCI-H322M lung it was 99.9%; with HOP-62 NSCLC, 114%; in the assay with NCI-H460 lung, 109%; in the assay on HOP-92 NSCLC, 130%. Moreover, the growth in the assay with NCI-H522 lung is 102%; in the assay on A549/ATCC NSCLC it was 98.7%; with 786-0 renal, 98.8%; with COLO 205 colon it was 127%; in the assay on DU-145 prostate, 111%; in the assay on K-562 leukemia it was 103%. The growth in the assay with MALME-3M melanoma is 94.4%; in the assay with MDA-MB-231 breast, 107%; in the assay on RXF 393 renal it was 107%; in the assay with SF-268 CNS it was 106%; in the assay with SF-295 CNS it was 95.3%; with SF-539 CNS, 98.8%. Further, the growth with UACC-257 melanoma is 99%; with M14 melanoma, 97.6%.

For the molecule `COc1ccc(N=Nc2c(N)nn3c(-c4ccc(F)cc4)ccnc23)cc1`, the growth in the assay on NCI-H23 lung was 43.7%; with NCI-H226 lung, 87.8%; in the assay with NCI-H322M lung, 84.3%; with HOP-62 NSCLC, 34.6%; in the assay on NCI-H460 lung, 64.7%; in the assay with HOP-92 NSCLC, 100%. For the same molecule, the growth with NCI-H522 lung was 86.5%; with A549/ATCC NSCLC, 43%; in the assay on 786-0 renal, 92.3%; in the assay on COLO 205 colon it was 94.4%; in the assay on DU-145 prostate, 79.9%; in the assay on K-562 leukemia, 71.9%. Besides, the growth in the assay on MALME-3M melanoma is 40.4%; in the assay with MDA-MB-231 breast, 77.2%; in the assay on RXF 393 renal it was 106%; in the assay with SF-268 CNS, 83.5%; in the assay on SF-295 CNS, 87.7%; in the assay on SF-539 CNS it was 67.5%. Also, the growth in the assay with UACC-257 melanoma was 81.8%; with M14 melanoma it was 51.3%.

`COc1cc(C2C(C(=O)OCc3ccccc3)=C(C)Nc3nc4ccccc4n32)cc(OC)c1OC` (stereo not given): the growth was 45.8% with NCI-H23 lung; -37.3% (active) in the assay on NCI-H226 lung; 40.9% with NCI-H322M lung; 31.1% in the assay on HOP-62 NSCLC; 16% in the assay on NCI-H460 lung; -0.272% (active) with HOP-92 NSCLC. The growth with NCI-H522 lung is -7% (active); in the assay on A549/ATCC NSCLC, 34.9%; in the assay with 786-0 renal it was -66.1% (active); in the assay with COLO 205 colon, 52.5%; in the assay on DU-145 prostate, 59.3%; in the assay on K-562 leukemia it was 20.7%. The growth is -16.7% (active) with MALME-3M melanoma; -26.7% (active) in the assay with MDA-MB-231 breast; -39.6% (active) with RXF 393 renal; 15.1% in the assay on SF-268 CNS; 3.38% (active) with SF-295 CNS; -44.5% (active) with SF-539 CNS. Also, the growth was 30.2% in the assay on UACC-257 melanoma and 27.1% in the assay with M14 melanoma.

For `COc1sc(/C=N/NC(=O)c2[nH]c3ccc(Br)cc3c2-c2ccccc2)cc1Br`, the growth with NCI-H23 lung was -14.1% (active); in the assay on NCI-H226 lung, 14.7%; with NCI-H322M lung, 31.4%; with HOP-62 NSCLC it was 12.2%; in the assay with NCI-H460 lung, -7.71% (active); with HOP-92 NSCLC, 63.7%. Further, the growth was -35.8% (active) in the assay on NCI-H522 lung; 6.26% (active) in the assay on A549/ATCC NSCLC; -1.7% (active) in the assay on 786-0 renal; 0.155% (active) in the assay with COLO 205 colon; -8.01% (active) with DU-145 prostate; 7.79% (active) in the assay with K-562 leukemia. In addition, the growth in the assay with MALME-3M melanoma was 48%; in the assay with MDA-MB-231 breast, -13.3% (active); with RXF 393 renal it was -0.818% (active); with SF-268 CNS, 3.22% (active); with SF-295 CNS, -15% (active); with SF-539 CNS it was -64.1% (active). Further, the growth in the assay on UACC-257 melanoma was 52.7%; with M14 melanoma it was 10.7%.

As for `CN(C)CCCc1ccc(Nc2cnn(C)c(=O)c2Cl)cc1`, the growth is 98% in the assay with NCI-H23 lung; 99% in the assay with NCI-H226 lung; 92.9% in the assay with NCI-H322M lung; 108% in the assay on HOP-62 NSCLC; 103% in the assay with NCI-H460 lung; 110% with HOP-92 NSCLC. Besides, the growth was 96.3% in the assay on NCI-H522 lung; 93.8% with A549/ATCC NSCLC; 95.9% in the assay with 786-0 renal; 118% in the assay with COLO 205 colon; 116% in the assay with DU-145 prostate; 89.8% in the assay on K-562 leukemia. Besides, the growth was 88.8% with MALME-3M melanoma; 108% with MDA-MB-231 breast; 90.2% with RXF 393 renal; 113% with SF-268 CNS; 89.2% with SF-295 CNS; 94% in the assay with SF-539 CNS. Further, the growth was 98.5% in the assay on UACC-257 melanoma and 100% in the assay on M14 melanoma.
